Assay results: PubChem BioAssay AID1259313 (Sanford-Burnham Center for Chemical Genomics, 2017)
Values joined by “and” are separate entries in the source; they are usually repeats but may differ in a detail not shown here. Equal entries are not always repeated. In all, about 340,000 compounds went through this assay and about 8,500 (2.5%) were called active. Many of the other results were omitted from the sample, so actives are more common in it than they were. Unmarked numbers belong to inactive results.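 How the source made its calls: active means melting temperature shift of at least 10% of the positive control shift, at one fixed dose; inactive means the rest.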

The molecules below were run on Glutamate receptor ionotropic, NMDA 3A (GRIN3A) ligand-binding domain (assay: binders of NR3A ligand-binding domain, primary screen, biophysical, differential scanning fluorimetry, uHTS (AID 1259313)). Settings: NR3A LBD differential scanning fluorimetry, at 25 µM, stronger effect = higher value, 0% = protein alone, 100% = glycine-bound protein.

Structure (SMILES)	Tm shift relative to glycine control
COc1ccccc1N1CCN(S(=O)(=O)CCNC(=O)c2ccc(OC(C)C)cc2)CC1	0.83%
CCOc1ccc(Nc2nc(Cc3nnc(SCC(=O)c4ccc(C)cc4)o3)cs2)cc1	-12.6%
O=C(O)CC/C(=C\c1cc2c(cc1Br)OCO2)c1nc2ccccc2s1	-1.28%
COc1cc(/C=N/O)cc(Br)c1OS(=O)(=O)c1ccc(C)cc1	-0.94%
CN(CCO)c1ccc(/C=N/Nc2nncc3ccccc23)cc1	3.23%
O=S(=O)(NCc1ccc(Cl)cc1Cl)c1cccs1	1.65%
CCOC(=O)CCc1c(C)c2ccc(OCc3nn[nH]n3)c(C)c2oc1=O	-2.57%
CCn1c(SCc2cccc(C(=O)O)c2)nnc1-c1ccc(Cl)cc1	-0.55%
C=CCn1c(P(C)(=O)O)nc2ccccc21	-0.35% and 1.55%
COc1ccc(NC(=O)CCCC2CCCCC2)c(OC)c1	2.43%
COc1ccc(S(=O)(=O)N2CCCCCC2)cc1NC(=O)Cc1ccc(OC)c(OC)c1	0.44%
CSc1nsc(NC(=O)Nc2ccccc2)n1	19.7% (active)
CCOC(=O)N1CCN(C(=O)c2cn(C)c3ccc(S(=O)(=O)N(CC)CC)cc3c2=O)CC1	0%
COc1cccc(NC(=O)CN(C)C(=O)/C=C/c2cn(-c3ccccc3)nc2-c2cccs2)c1	10.7% (active)
Cc1ccc(NS(=O)(=O)c2ccc(N/N=C/c3ccccc3OCC(=O)O)c([N+](=O)[O-])c2)c(C)c1	3.61%
O=[N+]([O-])c1ccccc1S(=O)(=O)Nc1cccc2cccnc12	-0.26%
O=C(NN1CCOCC1)c1cccc(F)c1	-0.08%
CC1=NN(c2ccc(Cl)c(C(=O)O)c2)C(=O)/C1=C/c1ccc(-c2ccccc2[N+](=O)[O-])o1	31.1% (active)
CC(=O)NCC(O)c1ccc([N+](=O)[O-])cc1 (centres undefined)	12.1% (active)
Cc1ccc2cc(C)c(N3CCC(C)CC3)nc2c1	3.71%
COc1ccc(/C=C/C(=O)OCC(=O)Nc2cccc(Oc3ccccc3)c2)c(OC)c1	1.79%
Cn1cccc1C1(C(F)(F)F)NCCNC1=O (centres undefined)	-0.65%
Cc1cc(C)nc(NS(=O)(=O)c2ccc(N/C=C\C(=O)c3cccs3)cc2)n1	-2.02%

Structure (SMILES)	Tm shift relative to glycine control
NS(=O)(=O)c1ccc(NC(=O)/C=C/c2ccccc2Cl)cc1	22.5% (active)
O=C(NCCSc1ccccc1)c1ccco1	0.71%
CCN1C(=O)[C@H]2[C@@H](c3ccc(-c4ccc(OC)cc4)cc3)N[C@@](Cc3ccccc3)(C(=O)OC)[C@H]2C1=O	-3.39%
Cc1ccc(NC(=O)COC(=O)CN2CCCCCC2=O)c(C)c1	-0.17%
c1ccc(CCc2ccccn2)cc1	1.84%
COc1ccc(CCNS(=O)(=O)c2cc3c(cc2C)NC(=O)CO3)cc1OC	2.97%
CC(C)OCCCNC(=O)C1CC(=O)N(C2CCCCCCC2)C1 (centres undefined)	2.24%
CN(C)c1ccc(NC(=O)CSc2n[nH]c(-c3ccco3)n2)cc1	0.92%
O=C(CSc1ccc(-c2ccccn2)nn1)Nc1ccccc1	-2.4%
CCOC(=O)C1CCN(Cc2ccc(-c3ccccc3)cc2)CC1	-0.95%
O=C(COC(=O)c1cc(=O)[nH]c2ccccc12)Nc1nc(-c2cccc(Br)c2)cs1	10.6% (active)
Cc1ccc(C)c(NC(=O)C(OC(=O)c2ccc(C)s2)c2ccccc2)c1 (centres undefined)	-6.89%
O=[N+]([O-])c1ccc(N/N=C/c2ccccc2)cc1	29.2% (active)
COc1ccc2nc(Nc3nc4ccc(NC(C)=O)cc4s3)sc2c1	25.2% (active)
COC(=O)CN1C(=S)N(c2ccccc2)C(=O)C1CC(=O)Nc1ccc(Cl)cc1 (centres undefined)	28.7% (active)
CCCCN1C(N)=NC[C@@H]1CC1CCCCC1	-3.87%
CC(=O)Nc1ccc(C(=O)/C=C/c2ccc[nH]2)cc1	19.4% (active)
CC(C)Nc1nnc(SCC(=O)c2c[nH]c3ccccc23)s1	-3.26%
O=C(Cc1ccc(S(=O)(=O)N2CCCC2)s1)NC1CCCCCC1	-3.8%
COc1cc(C(=O)CCc2ccc3c(c2)OCO3)cc(OC)c1OC	0.46%
Cc1cc(C(=O)OCC(=O)NCc2ccco2)c(C)n1-c1ccccc1	-1.04%
COc1ccc(Br)cc1C(=O)Nc1cccc(C)c1C	-2.13%
O=C(CN1CCN(S(=O)(=O)c2ccc3ccccc3c2)CC1)NC(=O)NC1CCCCC1	-9.92%

Structure (SMILES)	Tm shift relative to glycine control
O=C1c2ccccc2C(=O)N1CCC#Cc1ccc2cc(C3(O)CCCCC3)oc(=O)c2c1	35.3% (active)
N#Cc1ccc(C2N=C(c3ccccc3)NO2)cc1 (centres undefined)	0.19%
NC(=O)C1CCN(CC(O)CSc2ccc(F)cc2)CC1 (centres undefined)	-0.69%
O=C(O)c1cccc(NC(=O)c2cc(-c3cccc(Cl)c3)nc3ccccc23)c1	-12.1%
CCc1ccccc1N(CC(=O)NCC1CCCO1)C(=O)CCC(=O)Nc1nccs1 (centres undefined)	-2.76%
COc1cc(OC)cc(C(=O)N[C@H](C(=O)Nc2nc3ccccc3[nH]2)C(C)C)c1	-1.04%
COc1ccc(OCC(=O)OCCN(C)C)cc1	-1.53%
CC(=O)Nc1ccc(S(=O)(=O)N2CCSCC2)cc1	0.09%
Cc1ccccc1Nc1nnc(SCC(=O)c2cc3ccccc3o2)s1	-23.4%
O=C(COC(=O)c1ccccc1Cl)NC1CCCCCCC1	1.11%
CCN(CC(=O)Nc1ccc(S(=O)(=O)N2CCCC2)cc1)CC(=O)Nc1cccc(OC)c1	0.48%
COc1cccc(/C=N/NC(=O)c2[nH]nc3c2CCc2ccccc2-3)c1O	20.4% (active)
CCC(CC)NC(=O)/C=C/c1cccc([N+](=O)[O-])c1	-1.15%
CCC(C)n1[nH]c(=O)cc1N (centres undefined)	-2.66%
COc1ccc(NS(=O)(=O)c2cc(NC(=O)CC(=O)c3ccc([N+](=O)[O-])cc3)ccc2C)cc1	24% (active)
Cc1ccc(C)c(NC(=O)c2cc(-c3cc(C)cc(C)c3O)n[nH]2)c1	0.62%
C=CCc1cccc2cc(C(=O)N3CCN(C(=O)OCC)CC3)c(=O)oc12	-2.65%
Cc1cc(C)c2nc(NC(=O)C3CCCO3)sc2c1 (centres undefined)	-0.2%
CN(C)c1nc(=Nc2cccc(Cl)c2)ss1	-11%
O=C(Nc1c(Br)cc2c(c1Br)Cc1ccccc1-2)C(F)(F)F	11.5% (active)
Nc1ccccc1/C=N\N=C/c1ccccc1N	10.2% (active)
CCCCNS(=O)(=O)c1ccc2nc(SCC(=O)Nc3cc(C)cc(C)c3)[nH]c2c1	23.7% (active)
CC(C)c1ccc(C=NNc2ccc([N+](=O)[O-])cn2)cc1	-2.51%
